# The panel holds about 83,000 compounds, 20% with a hit somewhere; the sample as a whole holds those more often.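 Note: values are percent growth. 100 is the growth of untreated cells, values between 100 and 0 indicate rising inhibition; between -100 and 0 indicates cell death.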 Unmarked numbers belong to inactive results. Activity calls are given as the source filed them.
# Test system: OVCAR-3 ovarian
# Test: NCI-60 one-dose screen, 48 h (100 = growth as untreated, 0 = no growth, -100 = all killed)
# Details: 10 µM unless noted
# Description: Growth inhibition of the OVCAR-3 human tumor cell line is measured as a screen for anti-cancer activity. Cells are grown in 96 well plates and exposed to the test compound for 48 hours. Compounds are tested at a single concentration, which is 10^-5 M for most compounds. The reported endpoint is percent growth (GI% or GIPRCNT), where numbers from 0 - 100% represent growth inhibition, and numbers from -100% - 0 represent cell death. For example, a value of 40 represents 60% growth inhibition. A value of 0 means no net growth occurred over the course of the experiment. A value of -40 indicates 40% of cells at the beginning of the experiment died by the end of the experiment. A value of -100 means all cells are dead at the end of the experiment.
# NCI-60 Human Tumor Cell Lines Screen was performed using the standard one-dose NCI protocol, which is described in more detail at https://dtp.cancer.gov/discovery_development/nci-60/default.htm.
# Compounds with GIPRCNT values below 10 were considered active. Activity score was based on GIPRCNT using the following formula: […]
# Score is 0 for GIPRCNT values of 100 or above, 50 for GIPRCNT values of 0, and 100 for GIPRCNT values of -100.
row,SMILES,growth
1,Cn1c(C(N)=O)cc2c1-c1nc(NC3CCCCC3)ncc1CCC2,97.1%
2,O=C(NCCCN1CCN(CCCNC(=O)C2CCCCC2)CC1)C1CCCCC1,99.3%
3,O=[N+]([O-])c1cc(S(=O)(=O)OCC2CO2)ccc1Cl (stereo not given),108%
4,C=CC(=O)N[C@H](/C=C/C(=O)OCC)Cc1ccc(-c2cc(Cl)cc(Cl)c2)cc1,89.5%
5,FC(F)(F)c1cccc(-n2nnc3cnc(Nc4ccc(N5CCCCC5)cc4)nc32)c1,82.4%
6,COC(=O)c1ccc2nc(-c3cc4ccccc4n3C)n(CCCCOc3cc4c(cc3OC)C(=O)N3CCC[C@H]3C=N4)c2c1,-40.2% (active)
7,NS(=O)(=O)c1ccc(NCC(=O)Nc2ccc(-c3nc4ccccc4s3)cc2)cc1,34.3%
8,CCCC(C(=O)OCC)C(C)OC(=O)OCC (stereo not given),103%
9,Cc1cc(Nc2nc(-c3ccncc3)nc3ccccc23)n[nH]1,67.2%
10,CCN(CC)CCCC(C)N=c1cc(Nc2cc(=NC(C)CCCN(CC)CC)c3cc(OC)ccc3o2)oc2ccc(OC)cc12 (stereo not given),-20.8% (active)
11,O=C(CCCn1c(=O)c2sc3ccccc3c2n2nnc(-c3ccccc3)c12)NCCc1cnc[nH]1,-47.6% (active)
12,Nc1ccccc1C#C/C=C\C#Cc1cccc(O)c1,43%
13,NS(=O)(=O)c1ccc(CN2C(=O)c3cccc4cccc(c34)C2=O)cc1,98.5%
14,O=S(=O)(NCCCNc1cc(-c2cn(-c3ccccc3)nc2-c2cccc(O)c2)ccn1)c1cccc(F)c1,65.6%
15,COc1cc(CCn2nnc3c(NCCCCO)ncnc32)cc(OC)c1,107%
16,COc1cc2c(cc1OCCCCn1c(-c3cc(=O)c4ccccc4o3)nc3ccccc31)N=C[C@@H]1CCCN1C2=O,111%
17,C=C1C(=O)O[C@H]2[C@H]1CC/C(COC(=O)NCc1cc(OC)cc(OC)c1)=C\CC[C@@]1(C)O[C@@H]21,-76.8% (active)
18,CN(C)C/C=C/C(=O)Nc1cc2c(Nc3cccc(Cl)c3F)ncnc2cc1OCCOC(F)F,23.9%
19,COc1ccc(/C=C/C(=O)c2ccc(NC(=O)CN3CCN(c4cc5c(cc4F)c(=O)c(C(=O)O)cn5C4CC4)CC3)cc2)cc1,118%
20,COc1cc(C(=O)CCCl)ccc1O,102%

row,SMILES,growth
1,COc1cccc2cc(-c3cc4ccccc4[nH]3)c(=NC(=O)c3ccc(Cl)cc3)oc12,67%
2,Cc1ccc(Oc2nc3ccccc3cc2-c2nnc(Cn3c(COc4ccccc4)nc4ccccc43)o2)cc1,35.7%
3,CCn1cc(C(=O)O)c(=O)c2cc(F)c(N3CCN(S(=O)(=O)c4ccc(OC)c(OC)c4)CC3)cc21,109%
4,COc1cc(OC)c(C(=O)/C=C/c2ccc(C(F)(F)F)cc2)c(OC)c1,16.9%
5,Clc1ccc(-c2nc(-c3ccco3)cn3ccnc23)cc1,50.7%
6,Cc1ccc2c(c1)C(C)Cc1c(N(C)C)ncnc1N2C (stereo not given),14%
7,C=C1C(=O)O[C@H]2[C@H]1CC/C(COC(=O)NCc1cc(OC)c(OC)c(OC)c1)=C\CC[C@@]1(C)O[C@@H]21,21.2%
8,O=C(N/N=C/c1c(Cl)cccc1Cl)c1ccccc1Nc1ccnc(C(F)(F)F)c1,110%
9,COc1cccc(/C=C/c2c(C(=O)O)cccc2[N+](=O)[O-])c1OC,102%
10,COc1ccc(C2SCC(=O)N2NC(=O)c2ccc(NC(=O)c3ccccn3)cc2)cc1OC (stereo not given),101%
11,COC(=O)CC/C(C)=N\Nc1ccc([N+](=O)[O-])cc1,88.3%
12,CCCCNc1nnc(-c2cc(-c3cc4ccccc4o3)nn2-c2ccccc2)o1,66%
13,COc1ccc(/C(=N\O)c2cc(OC)c(OC)c(OC)c2)c(OC)c1N,-25.1% (active)
14,O=S(=O)(NCCCNc1nccc(-c2c(-c3ccc(O)cc3)nc3sccn23)n1)c1ccc(F)cc1,23%
15,CC1=C(C#N)C(C)(C)C(C#N)=C(C)N1,107%
16,Nc1c(C(=O)Nc2cccc(C(F)(F)F)c2)sc2nc3c(cc12)CCCCCC3,0.0711% (active)
17,Cc1cccc(-n2c(C)nc3ccc(NC(=O)NCCCl)cc3c2=O)c1,105%
18,COc1ccc(C2=NN(c3ccc(S(N)(=O)=O)cc3)C(c3cn(-c4ccccc4)nc3-c3ccc(Cl)cc3)C2)cc1 (stereo not given),92.4%
19,CCCCCCCCCN1C(=O)/C(=c2\sc3n(c2=O)C2C(NN=3)N(CC)C(=O)N2CC)c2ccccc21 (stereo not given),21.1%
20,O=S=Nc1ccc([N+](=O)[O-])cc1,98.3%
